In PubChem BioAssay (EPA / NIEHS):
More than one record can exist for a structure, and the calls need not agree. Activity calls are given as the source filed them. The calls were made as follows: active = hit-call score of the fitted dose curve at least 0.9, where 1 is the maximum; inactive = score below 0.9.

Assay: ATG_GATA_CIS: Attagene CIS-FACTORIAL HepG2 Assay for human GATA Binding Protein (AID 2282944)
Settings: HepG2 GATA cis-element reporter, Attagene multiplex mRNA; actives raise or lower the signal
Procedure: ATG_CIS is a cell-based, multiplexed-readout assay that uses HepG2, a human liver cell line, with measurements taken at 24 hours after chemical dosing in a 24-well plate.ATG_GATA_CIS is one of 52 assay component(s) measured or calculated from the ATG_CIS assay. It is designed to make measurements of mRNA induction, a form of inducible reporter, as detected with fluorescence intensity signals by Reverse transcription polymerase chain reaction (RT-PCR) and Capillary electrophoresis technology.Data from the assay component ATG_GATA_CIS was analyzed into 1 assay endpoint. This assay endpoint, ATG_GATA_CIS, was analyzed with bidirectional fitting relative to DMSO as the negative control and baseline of activity. Using a type of inducible reporter, measures of mRNA for gain or loss-of-signal activity can be used to understand the reporter gene at the transcription factor-level as they relate to the gene GATA1. Furthermore, this assay endpoint can be referred to as a primary readout, because this assay has produced multiple assay endpoints where this one serves a reporter gene function. To generalize the intended target to other relatable targets, this assay endpoint is annotated to the dna binding intended target family, where the subfamily is GATA proteins.
Human liver HepG2 cells are transiently transfected with multiple reporter transcription units (MRTUs) in 6-well plates using FuGene 6 reagent (Roche; 3 ml FuGene/1 mg DNA). The MRTU constructs are regulated by a cis-regulating element (promoter). […] A major difference between the CIS and TRANS system is that in CIS activities of endogenous TFs are measured, whereas the TRANS assay evaluates changes in activities of exogenous, chimeric NR-Gal4 proteins. […] At the end of 24 hour incubation, total RNA was isolated using TriZol reagent (Invitrogen). The isolated RNA is then reverse-transcribed using oligo(dT) primer and Mo-MLV reverse transcriptase (Invitrogen) with DNAse I (Ambion) treatment for 30 min. The one-tenth of the produced cDNA was amplified by PCR using Taq DNA polymerase (Invitrogen) and two reporter sequence-specific primers. The PCR products were fluorescently labeled by primer extension with 6-arboxyfluorescein (6-FAM) 5'-labeled reporter sequence-specific primer (2 min at 95 C, 20 s at 68 C and 10 min at 72 C) and these products were digested with 5U of HpaI (New England Biolabs) for 2h at 37 C. The fragments were purified using Qiaquick PCR columns (Qiagen), analyzed on an ABI 3130xL genetic analyzer (Applied Biosystems) with peak positions identified by using a set of X-rhodamine (ROX)-labeled MapMarker1000 molecular weight standards (BioVentures). The raw capillary electrophoresis data was processed using Attagraph software (Attagene).
With CCC(=O)O[C@H]1CC[C@H]2[C@@H]3CCC4=CC(=O)CC[C@]4(C)[C@H]3CC[C@]12C the AC50 was 140 µM (active) and the outcome was “inactive”. In the case of CC(C)C(=O)OCC(C)(C)C(OC(=O)C(C)C)C(C)C (stereo not given), the outcome is reported as “inactive”. With ClC1=C(Cl)[C@]2(Cl)[C@@H]3[C@H]4C[C@H]([C@@H]5O[C@H]45)[C@@H]3[C@@]1(Cl)C2(Cl)Cl the outcome was “inactive”. For C[C@]12CCC(=O)C=C1CC[C@@H]1[C@@H]2CC[C@]2(C)C(=O)CC[C@@H]12, the outcome was “inactive”. In the case of CCCCCCCCCC[N+](C)(C)CCCCCCCCCC, the AC50 is reported as 100 µM (active). For Clc1ccc(C(Cl)(Cl)Cl)cc1, the outcome was “inactive”. In the case of O=C(NC(=O)c1cc(F)c(F)cc1Cl)Nc1cc(F)ccc1N1CCC(C(=O)O)CC1, the outcome is reported as “inactive”. In the case of O=C(O)C(F)(F)C(F)(F)C(F)(F)C(F)(F)C(F)(F)C(F)(F)C(F)(F)C(F)(F)F, the outcome is reported as “inactive”. In the case of Clc1ccc(C(c2ccccc2Cl)C(Cl)(Cl)Cl)cc1 (stereo not given), the outcome is reported as “inactive”. With CCCN(CCC)N=O the outcome was “inactive”. For CCC(C)c1cc([N+](=O)[O-])cc([N+](=O)[O-])c1O (stereo not given), the outcome was “inactive”. For Nn1cnnc1, the outcome was “inactive”. For O=C(N[C@H]1CN2CCC1CC2)c1cc2ccoc2cn1, the outcome was “inactive”. With Cc1cc(-c2ccc(N)c(C)c2)ccc1N the outcome was “inactive”. With O=C(NC(=O)c1c(F)cccc1F)Nc1cc(Cl)c(OC(F)(F)C(F)F)c(Cl)c1 the outcome was “inactive”. For ClC(Cl)=C(c1ccc(Cl)cc1)c1ccc(Cl)cc1, the outcome was “inactive” and the AC50 was 155 µM (active). For CC(C)(c1ccccc1)c1ccc(O)cc1, the AC50 was 52.1 µM (active) and the outcome was “inactive”. With CCSC(=O)N(CC)C1CCCCC1 the outcome was “inactive”. With CCOP(=S)(OCC)SCSC(C)(C)C the outcome was “inactive”. In the case of Sc1ccccc1, the outcome is reported as “inactive”. In the case of CC(C)(O)C(=O)Nc1ccc([N+](=O)[O-])c(C(F)(F)F)c1, the outcome is reported as “inactive”. For CC(c1ccc(O)cc1)(c1ccc(O)cc1)c1ccc(O)cc1, the outcome was “inactive”. In the case of CC#Cc1cc(C)nc(Nc2ccccc2)n1, the outcome is reported as “inactive”. With CN(C)CCO the outcome was “inactive”. In the case of O=NN(c1ccccc1)c1ccccc1, the outcome is reported as “inactive”. In the case of O=S(=O)(O)C(F)(F)C(F)(F)C(F)(F)C(F)(F)C(F)(F)C(F)(F)F, the outcome is reported as “inactive”. With Cc1ccccc1O the outcome was “inactive”. With CCC(C)(c1ccc(O)cc1)c1ccc(O)cc1 the outcome was “inactive” and the AC50 was 44.9 µM (active). With CO/C=C(/C(=O)OC)c1ccccc1COc1cccc(C(F)(F)F)n1 the outcome was “inactive”. With C=CC(N)=O the outcome was “inactive”. In the case of C[C@]12CCC(=O)C=C1CC[C@@H]1[C@@H]2CC[C@@]2(C)[C@H]1CC[C@]2(C)O, the outcome is reported as “inactive”. With CCCCCCOC(=O)c1ccccc1C(=O)OCCCCCC the outcome was “inactive”. In the case of CCCCCCCCCc1ccc(O)cc1, the AC50 is reported as 49.7 µM (active) and the outcome is reported as “inactive”. In the case of Oc1ccc(C(c2ccc(O)cc2)(C(F)(F)F)C(F)(F)F)cc1, the outcome is reported as “inactive”. In the case of N#Cc1ccc(N(CC(N)=O)CC(F)(F)F)cc1C(F)(F)F, the outcome is reported as “inactive”.
